Data on nine molecules can be found in PubChem BioAssay.

The nature of experiment [1]: inhibitors of TNFa-induced NFkB p65 translocation, primary screen, imaging, HUVEC, MLSMR starter and 10KST1 sets (AID 438;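 active = inhibition above 20% together with a positive visual image hit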;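 also: compound added about 3h40 before a 20 min TNFalpha stimulation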;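 as to inhibition: signal is the nuclear over cytoplasmic p65 intensity ratio per well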). The conditions noted are these: HUVEC TNFa-induced p65 nuclear translocation; cell count: measured here: nuclei count (cytotoxicity indicator), at 2.08 µM; inhibition: at 2 µM, stronger effect = higher value, 0% TNFa-plus-vehicle, 100% no-TNFa wells.
A short description of experiment [2]: reduction of polyQ htt aggregates in cells – imaging, exon1htt(103Q)mCFP cells, high-content imaging, primary screen (AID 483;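 active = visual image review flags a hit and inhibition of aggregation exceeds 20%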;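 also: compound exposure lasted 3 days before fixation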;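 as to nuclei count: percent of the per-plate median nuclei count of sample wells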). The conditions noted are these: exon1htt(103Q)mCFP cell line, aggregate imaging, at 2 µM; inhibition of aggregation: stronger effect = higher value; nuclei count: measured here: cell count, toxicity.
Experiment [3] is described as follows: endothelial E-selectin expression blockers – imaging, HUVEC, immunofluorescence, MLSMR starter and 10KST1 sets, primary screen (AID 487;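 active = visually confirmed hit in the image check and inhibition above 20%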;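 as to inhibition: signal is fraction of cell area covered by stained E-selectin grains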;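 as to nuclei count: 100% = median nuclei count of all wells on the same plate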). The following applies: HUVEC TNFalpha-induced E-selectin immunofluorescence imaging, at 2 µM; inhibition: stronger effect = higher value; nuclei count: measured here: cell number, toxicity.
Experiment [4] has as its target Voltage-gated potassium channel subunit beta-2 (Rattus norvegicus) (UniProt P62483). In words: inhibitors of rat Kvbeta2 reductase activity – biochemical, NADPH fluorescence, primary screen (AID 622;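 active = fluorescence slope higher than the sample average by over 3 SD, cut at about -0.22 in these data, passing the limit was not always enough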;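 also: slope of raw intensity against log time taken from 70 to 1610 s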). The conditions noted are these: recombinant KvBeta, 4-cyanobenzaldehyde reduction, at 10 µM, stronger effect = higher value.
Experiment [5] shares this target. In words: enhancers of rat Kvbeta2 NADPH turnover – biochemical, NADPH fluorescence, primary screen (AID 623;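 active = NADPH fluorescence slope more negative than the mean of all samples by about 3 SD, 99.7% confidence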;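 also: fluorescence intensity change per second fitted from 20 to 320 s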). The conditions noted are these: Recombinant KvBeta, NADPH fluorescence decrease slope, 10 min; at 10 µM; stronger effect = lower value.
Experiment [6] deals with Alpha-2C adrenergic receptor (Homo sapiens) (UniProt P18825). In words: compounds altering alpha2C-coupled GIRK flux – cell-based, HEK293 alpha2C/GIRK1/2, thallium flux, primary screen (AID 624).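 Also: slope of fluorescence ratio to pre-addition baseline per second over 15 to 24 s.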 The conditions noted are these: thallium flux BTC fluorescence, at 10 µM, actives lie on both sides.
Experiment [7] in a line: blockers of RIG-like receptor reporter activation – cell-based, Sendai virus stimulus, luciferase, 10K MLSCN set, TLR/RLR signaling modifier project, primary screen (AID 602276;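 active = inhibition at or above 50% at 10 µM; inactive = inhibition below 50%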;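 also: firefly luciferase from ISG56 promoter only with Renilla not read in this screen; 0% = Sendai virus plus DMSO and 100% = medium plus DMSO without virus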). The following applies: HEK293 RL24 IRF3 luciferase reporter, at 10 µM, stronger effect = higher value.
The nature of experiment [8]: TLR3 IRF3 reporter activation blockers – cell-based, poly I:C stimulus, luciferase, 10K MLSCN set, primary screen (AID 602277;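 active = inhibition of the reporter signal at or above 50%; inactive = inhibition below 50%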). The following applies: HEK293-TLR3 RL24 IRF3 luciferase reporter, at 10 µM, stronger effect = higher value. On the technique in general: Reporter assays use an easily measured gene product as a stand-in for the process of interest.

Structures are written as SMILES. Activity calls are given as the source filed them.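 The calls were made as follows, unless noted: active = fluorescence slope after compound addition differing from the mean of all screened samples at 99.7% confidence, in either direction; inactive = the rest.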

Sequence of Alpha-2C adrenergic receptor (Homo sapiens) (P18825 whole entry, looked up): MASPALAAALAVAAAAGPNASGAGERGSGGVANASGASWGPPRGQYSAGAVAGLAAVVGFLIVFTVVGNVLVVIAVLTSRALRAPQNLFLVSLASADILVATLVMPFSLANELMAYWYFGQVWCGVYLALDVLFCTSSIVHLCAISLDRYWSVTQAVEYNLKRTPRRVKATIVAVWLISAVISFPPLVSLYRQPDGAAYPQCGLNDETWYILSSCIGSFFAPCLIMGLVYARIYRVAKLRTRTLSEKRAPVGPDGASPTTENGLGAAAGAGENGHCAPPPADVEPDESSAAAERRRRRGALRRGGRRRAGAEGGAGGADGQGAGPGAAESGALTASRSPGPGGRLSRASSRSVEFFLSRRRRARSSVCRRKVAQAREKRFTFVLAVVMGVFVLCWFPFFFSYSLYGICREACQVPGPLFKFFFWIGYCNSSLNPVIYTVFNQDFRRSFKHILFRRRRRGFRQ
Sequence of Voltage-gated potassium channel subunit beta-2 (Rattus norvegicus) (P62483 whole entry, looked up): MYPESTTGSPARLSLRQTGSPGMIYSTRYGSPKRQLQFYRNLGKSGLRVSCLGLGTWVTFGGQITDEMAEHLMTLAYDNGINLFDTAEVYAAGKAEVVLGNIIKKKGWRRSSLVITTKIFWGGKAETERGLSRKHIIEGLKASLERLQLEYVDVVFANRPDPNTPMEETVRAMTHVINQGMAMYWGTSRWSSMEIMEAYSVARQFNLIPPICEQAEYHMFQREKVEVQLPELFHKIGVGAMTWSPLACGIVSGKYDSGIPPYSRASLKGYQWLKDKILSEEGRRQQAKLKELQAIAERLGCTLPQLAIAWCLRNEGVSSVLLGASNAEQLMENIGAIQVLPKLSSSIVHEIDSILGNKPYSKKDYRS

As for `COc1cc2c(cc1OC)C(C)N(C(=O)c1cc3n(n1)C(C(F)(F)F)CC(c1ccco1)N3)CC2` (centres undefined), the cell count in experiment [1] turned out to be 591. Moreover, the inhibition (as a rule, the drop in the measured response relative to a control, in per cent) in experiment [1] is 9.6% (inactive); in experiment [3], -22% (inactive); in experiment [7], 25.6% (inactive); in experiment [8], 19.1% (inactive). Besides, the inhibition of aggregation in experiment [2] was -0.8% (inactive). In addition, the nuclei count in experiment [2] came to 97.6%; in experiment [3], 96.6%. Moreover, the fluorescence slope in experiment [4] was -0.613 (inactive). Moreover, in experiment [5], the NADPH fluorescence slope was 1.3e-05 (inactive). Also, the slope in experiment [6] was 0.00369 (inactive).
Turning to `CN(C)CCCNC(=O)c1ccc(CN(c2ccccc2)S(C)(=O)=O)cc1`, the cell count in experiment [1] worked out at 641. In addition, the inhibition in experiment [1] was 1% (inactive); in experiment [3], 25.8% (inactive); in experiment [7], 8.82% (inactive); in experiment [8], 24.2% (inactive). The inhibition of aggregation in experiment [2] was -1.7% (inactive). In addition, the nuclei count in experiment [2] was found to be 101%; in experiment [3] it was 84.7%. Moreover, the fluorescence slope in experiment [4] is -0.43 (inactive). For the same molecule, the NADPH fluorescence slope in experiment [5] is -0.000115 (inactive). The slope in experiment [6] was 0.00575 (inactive).
In the case of `CCOc1nc(-c2ccccc2)ccc1-c1noc(-c2ccc(OC)c(OC)c2)n1`, the cell count in experiment [1] was 418. The inhibition in experiment [1] is 11.7% (inactive); in experiment [3], -27% (inactive); in experiment [7], 8.22% (inactive); in experiment [8], 9.49% (inactive). Also, the inhibition of aggregation in experiment [2] is -27.9% (inactive). Moreover, the nuclei count in experiment [2] was 99.7%; in experiment [3] it was 107%. Further, in experiment [4], the fluorescence slope is -0.385 (inactive). In experiment [5], the NADPH fluorescence slope is 5.6e-06 (inactive). Also, in experiment [6], the slope is 0.0092 (inactive).
For `Cc1c(C(=O)N2CCN(c3ccccc3)CC2)sc2ncnc(N3CCN(c4ccccc4)CC3)c12`, the cell count in experiment [1] came out at 613. Also, the inhibition in experiment [1] was 6.2% (inactive); in experiment [3] it was -70.4% (inactive); in experiment [7] it was 7.72% (inactive); in experiment [8], 4.87% (inactive). For the same molecule, the inhibition of aggregation in experiment [2] is 9.7% (inactive). In addition, the nuclei count in experiment [2] amounted to 107%; in experiment [3], 127%. Also, the fluorescence slope in experiment [4] was -0.445 (inactive). The NADPH fluorescence slope in experiment [5] was -1.1e-05 (inactive). For the same molecule, the slope in experiment [6] was 0.00705 (inactive).
For `Cc1cc(C(=O)Nc2ccccc2C#N)n(-c2ccccc2)n1`, in experiment [1], the cell count was found to be 763. Besides, the inhibition in experiment [1] was 7.7% (inactive); in experiment [3], 27.3% (inactive); in experiment [7], -2.18% (inactive); in experiment [8], 20.7% (inactive). Also, the inhibition of aggregation in experiment [2] is 19.6% (inactive). The nuclei count is 88.3% in experiment [2] and 108% in experiment [3]. The fluorescence slope in experiment [4] was -0.556 (inactive). Besides, the NADPH fluorescence slope in experiment [5] is 2.9e-05 (inactive). For the same molecule, the slope in experiment [6] is 0.00747 (inactive).
Regarding `CCN1CCN(C(=O)Cn2ncc3ccsc3c2=O)CC1`, in experiment [1], the cell count was determined as 697. Besides, the inhibition was -1.8% (inactive) in experiment [1], -54.3% (inactive) in experiment [3], 3.05% (inactive) in experiment [7] and 26.3% (inactive) in experiment [8]. Further, in experiment [2], the inhibition of aggregation is 27.4% (inactive). Also, the nuclei count in experiment [2] was 96.5%; in experiment [3], 120%. Also, the fluorescence slope in experiment [4] is -0.571 (inactive). For the same molecule, the NADPH fluorescence slope in experiment [5] was -8e-06 (inactive). Also, in experiment [6], the slope is 0.00578 (inactive).
Turning to `CCOC(=O)Cn1c(CN2CCN(c3cccc(Cl)c3)CC2)nc2c1c(=O)[nH]c(=O)n2C`, the cell count in experiment [1] was determined as 669. Further, the inhibition was 0% (inactive) in experiment [1], 6.7% (inactive) in experiment [3], 16.4% (inactive) in experiment [7] and 32.5% (inactive) in experiment [8]. Also, the inhibition of aggregation in experiment [2] is -3.2% (inactive). For the same molecule, the nuclei count in experiment [2] worked out at 111%; in experiment [3], 120%. In addition, the fluorescence slope in experiment [4] was -0.583 (inactive). In addition, the NADPH fluorescence slope in experiment [5] was -1.7e-05 (inactive). Moreover, the slope in experiment [6] was 0.00641 (inactive).
For `CCCCSc1nc2c(cnn2-c2ccc(F)cc2)c(=O)[nH]1`, in experiment [1], the cell count is 619. Moreover, the inhibition is -10.7% (inactive) in experiment [1], -19.6% (inactive) in experiment [3], 4.85% (inactive) in experiment [7] and 12.8% (inactive) in experiment [8]. Also, the inhibition of aggregation in experiment [2] is 13.9% (inactive). The nuclei count was determined as 81.3% in experiment [2] and 122% in experiment [3]. Also, the fluorescence slope in experiment [4] was -0.458 (inactive). Besides, the NADPH fluorescence slope in experiment [5] is -3.7e-05 (inactive). The slope in experiment [6] was 0.00558 (inactive).
`Cc1nc2c(-c3ccccc3)c(C)nn2c(C)c1CCC(=O)NCc1ccco1`: the cell count in experiment [1] is 545. Also, the inhibition in experiment [1] was -1.1% (inactive); in experiment [3], -61.2% (inactive); in experiment [7], 9.03% (inactive); in experiment [8] it was 31.1% (inactive). Further, in experiment [2], the inhibition of aggregation is -8.9% (inactive). Moreover, the nuclei count came out at 84.3% in experiment [2] and 102% in experiment [3]. Also, in experiment [4], the fluorescence slope was -0.584 (inactive). Moreover, in experiment [5], the NADPH fluorescence slope is 1.5e-05 (inactive). For the same molecule, the slope in experiment [6] is 0.00663 (inactive).
